Among the data in PubChem BioAssay are parasite load remaining, viability and red/green cell ratio (normalised) values, retold here.

Values joined by “and” are separate entries in the source; they are usually repeats but may differ in a detail not shown here. Identical values can stand only once. Active and inactive are the calls of the source.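 Rule for the calls, unless noted: active = compounds killing one labelled cell type while sparing the other, by normalised counts and ratio limits, not self-fluorescent; inactive = the rest.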

One assay can be described thus: P. berghei load reduction in hepatocytes – cell-based, HepG2, luciferase luminescence, HepG2 viability, primary screen (AID 624349; in the data active = parasite load remaining mostly below about 12%, no sharp cut-off; inactive = mostly above about 10%;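 note: 100% = mean of DMSO negative control wells on the same plate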). The following applies: P. berghei liver stage in HepG2, luciferase luminescence, concentration not given here; parasite load remaining: stronger effect = lower value; viability: measured here: HepG2 viability without parasites.
As usually defined, the viability is a read-out of living cells in per cent, often relative to untreated cells. For the compound `NCCc1c[nH]c2ccc(O)cc12`, the parasite load remaining was 63.9% (inactive) and 71.4% (inactive); the viability was 113% and 89.1%.
As for `COc1cc2c(cc1OC)[C@@]13CCN4CC5=CCOC6CC(=O)N2C1[C@H]6[C@H]5C[C@H]43` (some centres not stated), the parasite load remaining was 97.7% (inactive) and 56.5% (inactive); the viability was 63.5% and 87.4%.
Regarding `CCCN1CCC[C@@H]2Cc3[nH]ncc3C[C@H]21`, the parasite load remaining is 75.7% (inactive) and 34.7% (inactive); the viability was 68.7% and 143%.

The nature of another assay: EMT-state selective cytotoxicity in co-culture – imaging, PC-3E GFP, TEM4-18 mCherry, primary screen (AID 1345086).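 Note: normalised mesenchymal count divided by normalised epithelial count so high means epithelial killing; cells exposed to compound for 72 h before imaging.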 The following applies: PC-3E GFP / TEM4-18 mCherry co-culture, imaging cell counts; at 1 µM; actives lie on both sides.
Take `C[C@]12CCC(=O)C=C1CCC1C2CC[C@@]2(C)C1CC[C@H]2O` (some centres not stated): the red/green cell ratio (normalised) is 1.17 (inactive).
With `C[C@@H]1CC[C@@]2(OC1)OC1C(O)C3C4CC[C@H]5C[C@H](O[C@@H]6O[C@H](CO)[C@H](O[C@@H]7O[C@H](CO)[C@@H](O)[C@H](O[C@@H]8OC[C@@H](O)[C@H](O)[C@H]8O)[C@H]7O[C@@H]7O[C@H](CO)[C@H](O)[C@H](O[C@@H]8O[C@H](CO)[C@@H](O)[C@H](O)[C@H]8O)[C@H]7O)[C@H](O)[C@H]6O)[C@H](O)C[C@]5(C)C4CC[C@]3(C)C1[C@@H]2C` (some centres not stated), the red/green cell ratio (normalised) was 0.84 (inactive).
Same read-out and setting: as for `C[C@]12CCC3C(CC[C@@H]4CC(=O)CC[C@]34C)C1CCC2=O` (some centres not stated), the figure is 1.04 (inactive); as for `C[C@]12CCC3C(CC[C@H]4C[C@H](O)CC[C@]34C)C1CCC2=O` (some centres not stated), 1.16 (inactive).
Same read-out and setting: next, `CCN1C[C@]2(OC(=O)c3ccccc3NC(C)=O)CCC(OC)[C@]34C1[C@@H](CC23)[C@@]1(O)CC(OC)[C@H]2CC4C1(O)[C@H]2OC` (some centres not stated): 1 (inactive).
The same measure, in the same setting: next, `CC1(C)C(=O)C=C[C@@]2(C)C1C[C@@H](O)[C@]1(C)C2CC[C@@]2(C)[C@H](c3ccoc3)OC(=O)[C@H]3O[C@]321` (some centres not stated): 1.08 (inactive).
